Assay outcomes from PubChem BioAssay.
Only some compounds are listed: those with a hit (about 6.8% of all), similar ones and a draw of the others.
Fluor 339 460 = intrinsic fluorescence of library compounds, ex339/em460 – biochemical, MLSMR library, data from DPM-DC assay, artefact control, profiling panel. compound autofluorescence, ex339/em460 nm, NADH buffer; hits give high values; 1 = no-compound wells, NADH background. fluorescence fold increase at 10 µM. hit rate 5.5% among 65,000. AID 709;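 active means at 10 µM, mean starting fluorescence two-fold or more over control wells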;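 further: signal is the first read of a kinetic run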
A340 absorber = compounds absorbing at 340 nm. 65,000 tested, under 10 active. AID 708. fold change at 10 µM. compound absorbance at 340 nm, fold over control;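 active means at 10 µM dose, initial 340 nm absorbance at least 2 fold that of control wells; inactive means change under 2 fold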;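 further: initial absorbance extrapolated from kinetic A340 decline of NADH oxidation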
NADH coupling = inhibitors of enzymes used to reach an NAD/NADH endpoint. coupled PK/LDH NADH assays, four targets. IC50, µM (highest dose often 10 µM), inactives show top-dose inhibition. hit rate 0.02% among 65,000;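 active means single-dose screening hits from any of four coupled enzyme assays that gave an IC50 when retested across doses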;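 further: the DPM-DC format reads NADH fluorescence rather than 340 nm absorbance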
Spn DPM-DC inh = S. pneumoniae DPM-DC inhibition | purified DPM-DC, PK/LDH coupled NADH fluorescence | calls only at 10 µM | hit rate 0.49% among 65,000;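 active means the 320 compounds with the highest percent inhibition in the single-dose primary screen, excluding strongly autofluorescent ones, cut at about 32% in these data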;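 further: kinetic rate of NADH fluorescence loss reporting ADP formed by the decarboxylase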
PMK inhibit = inhibitors of Streptococcus pneumoniae phosphomevalonate kinase | purified PMK, PK/LDH-coupled NADH absorbance 340 nm | inhibition, % at 10 µM | hit rate 0.49% among 65,000;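 active means top-ranked compounds by inhibition in the single 10 µM screen, taking a fixed number of the strongest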;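 further: 0% = full reaction with DMSO carrier and 100% = background rate without enzyme reaction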
MK inhibit = blocks S. pneumoniae mevalonate kinase | purified MK, PK/LDH-coupled NADH absorbance 340 nm | inhibition, % at 10 µM | hit rate 0.48% among 65,000;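 active means ranked among the strongest by inhibition in the single 10 µM screen, a fixed top-ranked set picked for dose follow-up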
Numbers without * were called inactive; i = inactive; . = not tested or not shown; + = active, no number.

SMILES	Fluor 339 460	A340 absorber	NADH coupling	Spn DPM-DC inh	PMK inhibit	MK inhibit
COc1ccc(C(=O)NCCn2ccc3ccccc32)cc1	1.03	0.99	3.0%	i	9.0	9.0
CCN(CC)C(=O)Oc1ccc2c(=O)c(-c3ccc(OC)cc3)c(C)oc2c1	1.2	1.02	6.0%	i	11.0	7.0
Cn1nnnc1SCc1cn2cccnc2n1	3.28*	1	3.0%	.	14.0	2.0
CCCn1nc(NC(=O)c2ccco2)c2cc3ccc(C)cc3nc21	3.91*	1.04	4.0%	.	0.0	8.0
CCOC(=O)CCc1c(C)nc2cc(-c3ccccc3OC)[nH]n2c1=O	1.49	1.05	8.0%	i	4.0	2.0
COC(=O)CSc1nc(-c2cccs2)ccc1C#N	2.27*	1.12	6.0%	.	3.0	9.0
COc1nc(-c2ccc(Cl)cc2)ccc1-c1noc(-c2ccco2)n1	1.71	1.09	8.0%	i	0.0	7.0
COc1ccc2[nH]c(C(=O)O)c(CCNC(C)=O)c2c1	2.49*	1.01	12.0%	i	11.0	3.0
C/C(N)=C(\C#N)C(=O)NCc1ccccn1	1.09	1.01	8.0%	i	12.0	11.0
COc1ccc(-c2cc(=O)oc3c(C)c(O)c(CN(C)C)cc23)cc1	2.39*	1.15	12.0%	i	5.0	8.0
Cc1nc2nc(-c3ccco3)nn2c(C)c1Cl	3.95*	1.07	13.0%	.	12.0	13.0
Cn1c(=O)c2nc(Cl)n(Cc3ccc(Cl)cc3Cl)c2n(C)c1=O	0.99	0.97	5.0%	i	4.0	11.0
O=C(c1cc2nc(-c3ccco3)cc(C(F)(F)F)n2n1)N1CCCCCC1	2.17*	1.13	9.0%	.	13.0	5.0
CCN(c1c(C)n(C)n(-c2ccccc2)c1=O)S(C)(=O)=O	1.03	1	3.0%	i	9.0	8.0
Nc1c2c(nc3ccccc13)N(C1CCCCC1)CC2	2.32*	1.11	25.0%	.	0.0	49.0*
FC(F)(F)c1cc(-c2ccco2)nc(-n2cnc3ccccc32)n1	2.7*	1.07	11.0%	i	16.0	8.0
CCCCn1c(CNC(C)=O)nc2ccccc21	1.12	1.04	2.0%	i	5.0	0.0
N#Cc1cc2ccccc2nc1SCc1cccnc1	1.13	0.99	12.0%	i	29.0*	7.0
COc1ccc2[nH]c(=O)c(CN(Cc3nnnn3Cc3ccccc3)CC3CCCO3)cc2c1 (stereo not given)	2.14*	1.08	10.0%	i	10.0	10.0
CC(O)C(=O)NCCOCCOCCNC(=O)C(C)O (stereo not given)	1.1	0.98	7.0%	i	21.0	0.0
CCc1ccccc1NC(=O)CN1C(=O)C2CCCN2c2ncc(Cl)cc21 (stereo not given)	1.15	1.01	4.0%	i	10.0	2.0
CCOC(=O)N1CCC(NC(=O)c2cnc3n(c2=O)CCS3)CC1	1.08	1.01	2.0%	i	0.0	5.0
COc1ccc(CCNC2CCN(C)CC2)cc1OC	1.13	1.03	4.0%	i	10.0	1.0
CCOc1ccc(-c2nnn(CC(=O)Nc3cccc(OC)c3)n2)cc1OCC	1.07	0.97	6.0%	i	13.0	5.0
COCCCNc1oc(-c2ccccc2F)nc1C#N	2.09*	1.1	2.0%	.	0.0	4.0
COc1cc(CN2CCC(C(=O)NC3CCCC3)CC2)ccc1O	2.04*	1	3.0%	.	7.0	5.0
COc1ccc(-c2cn3cccnc3n2)cc1NC(=O)C1CCCC1	4.78*	1.07	12.0%	.	19.0	4.0
CC1(C)Oc2ccc3ccc(=O)oc3c2-c2cnoc21	2.16*	1.08	8.0%	.	10.0	5.0
Cc1cc2c(cc1C)NC(c1c(C)n(C)n(-c3ccccc3)c1=O)C1=C(CC(C)(C)CC1=O)N2 (stereo not given)	2.57*	1.06	6.0%	i	3.0	7.0
